Experimental findings from the supplement of paper PMC10338343 are described below.

± gives the standard deviation.

Experiment [1] relates to MILI (PIWIL2) piRISC loaded with piRNA #1 (26 nt). Briefly: pre-steady-state target cleavage rate (min^-1); guide: piRNA #1 5'p-UGAGGUAGUAGGUUGUAUAGUAUCCA; higher = faster piRNA-guided slicing of the target. The following applies: auxiliary factor: 500 nM mouse GTSF1. In short, it runs like this:
(§1)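 Three pooled Cleave-'n-Seq trials supplied the data, with k3 capped at 0.0001 min^-1. In each, […] transcribed, DNA-blocked target RNA library and 1 nM active affinity-purified piRISC with one synthetic guide reacted in HEPES–potassium acetate buffer at 33 °C for 0–8 or 0–960 min, with or without 500 nM GTSF1 partner protein. Uncleaved targets were sequenced and normalised to depth and to weakly complementary targets. A burst-and-steady-state fit provided the pre-steady-state cleavage rate.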

Experiment [2] concerns EfPiwi piRISC loaded with piRNA #1 (26 nt). Briefly: pre-steady-state target cleavage rate (min^-1); auxiliary factor: 500 nM Ephydatia muelleri Gtsf1; guide: piRNA #1 5'p-UGAGGUAGUAGGUUGUAUAGUAUCCA; MIWI and MILI are mouse PIWI proteins and EfPiwi is from a freshwater sponge; tags in brackets are library labels; higher = faster piRNA-guided slicing of the target. In short, it runs like this:
as §1

Consider GGAGACCAUACUAUACAACCUACGACCUCA, for which the “pre-steady-state target cleavage rate” value in experiment [1] is 0.137 ± 0.018; in experiment [2], 0.00282 ± 0.0019.

Regarding GGAGUGGAUAGUAUACAACCUACUACCUCA, the results for the “pre-steady-state target cleavage rate” value in experiment [1] and in experiment [2] were 0.0868 ± 0.0069 and 0.00712 ± 0.0031, respectively.

“GGAGACCUAUGAUAUGUACCUACAUGGAGA [g8:g13:cont:t1A]”: the “pre-steady-state target cleavage rate” value in experiment [1] and in experiment [2] was less than 0.0001 each time.

With GGAGUGGAUACUAUACAACCUACUACGUCA, the “pre-steady-state target cleavage rate” value was found to be 0.0515 ± 0.0063 in experiment [1] and 0.00568 ± 0.0024 in experiment [2].

Take GGAGACCUUACAAUACAACGUACUACCUCA: the results for the “pre-steady-state target cleavage rate” value in experiment [1] and in experiment [2] were 0.0135 ± 0.0052 and 0.00409 ± 0.004, respectively.

In the case of GGAGACGAUACUAUACAACCUACUACGACA, the figures for the “pre-steady-state target cleavage rate” value in experiment [1] and in experiment [2] were 0.131 ± 0.022 and 0.0045 ± 0.0019, respectively.

As to GGAGUGGAUCUAUACAACCUACUACCUCA, the “pre-steady-state target cleavage rate” value came to 0.155 ± 0.011 in experiment [1] and 0.0612 ± 0.029 in experiment [2].

Turning to GGAGACGAAACUAUACAAGCUACUACCUCA, the “pre-steady-state target cleavage rate” value in experiment [1] stood at 0.242 ± 0.02; in experiment [2], 0.00338 ± 0.0017.

In the case of GGAGUGGAUACUAUACAAGCUACUUCCUCA, the results for the “pre-steady-state target cleavage rate” value in experiment [1] and in experiment [2] were 0.0765 ± 0.0095 and 0.00402 ± 0.0022, respectively.

Turning to GGAGACCAUACUAUACAACCUACACCUCA, the “pre-steady-state target cleavage rate” value in experiment [1] came to 0.00885 ± 0.0037; in experiment [2] it was 0.00776 ± 0.0044.

Take GGAGAUGAUACUAUACAACCUACUACCUCA: the “pre-steady-state target cleavage rate” value in experiment [1] turned out to be 0.198 ± 0.013; in experiment [2] it was 0.193 ± 0.068.

Turning to GGAGUGGAUACUAUACAACAUACUACCUCA, the “pre-steady-state target cleavage rate” value in experiment [1] came to 0.0845 ± 0.0098; in experiment [2], 0.00987 ± 0.0037.

Take GGAGACGAUCUAUACAACCUACUACCUCA: the “pre-steady-state target cleavage rate” value worked out at 0.174 ± 0.013 in experiment [1] and 0.0198 ± 0.01 in experiment [2].

As to GGAGACCUUACUACACAACCUACUACCUCA, the “pre-steady-state target cleavage rate” value came out at 0.126 ± 0.017 in experiment [1] and 0.00432 ± 0.0039 in experiment [2].

Regarding GGAGAGGAUACAUACAACCUACUACCUCA, the “pre-steady-state target cleavage rate” value in experiment [1] worked out at 0.137 ± 0.016; in experiment [2], 0.0103 ± 0.005.

As to GGAGUGGAUACAUAUACAACCUACUACCUCA, the “pre-steady-state target cleavage rate” value in experiment [1] stood at 0.114 ± 0.011; in experiment [2], 0.0717 ± 0.027.

Take GGAGACCUAACUAUACAACCUACAUCCUCA: the “pre-steady-state target cleavage rate” value in experiment [1] came to 0.0364 ± 0.013; in experiment [2], 0.00597 ± 0.0051.

For GGAGAGGAUACUAUACAACCAUCUACCUCA, the “pre-steady-state target cleavage rate” value was 0.00516 ± 0.0022 in experiment [1] and 0.0052 ± 0.002 in experiment [2].

In the case of GGAGACGAAACUUUACAACCUACUACCUCA, the figures for the “pre-steady-state target cleavage rate” value in experiment [1] and in experiment [2] were 0.213 ± 0.03 and 0.0147 ± 0.0064, respectively.

GGAGAGCAUACUAUACAACCAACUACCUCA: the “pre-steady-state target cleavage rate” value in experiment [1] worked out at 0.00634 ± 0.0024; in experiment [2], 0.00434 ± 0.0022.

“GGAGACCUAACUAUACAACCUACUACCUCC [g2:g21:cont:t1C]”: the “pre-steady-state target cleavage rate” value in experiment [1] was found to be 0.175 ± 0.03; in experiment [2], 0.00701 ± 0.0033.

As for GGAGUGAAUACUAUACAACCUACUACCUCA, the “pre-steady-state target cleavage rate” value in experiment [1] turned out to be 0.175 ± 0.009; in experiment [2], 0.102 ± 0.037.

GGAGUGGAUACUUAUACAACCUACUACCUCA: the results for the “pre-steady-state target cleavage rate” value in experiment [1] and in experiment [2] were 0.133 ± 0.0093 and 0.093 ± 0.034, respectively.

For the sequence GGAGUCCUUACUAUACAACCUACUACCUCA, the “pre-steady-state target cleavage rate” value amounted to 0.174 ± 0.011 in experiment [1] and 0.0555 ± 0.021 in experiment [2].

GGAGAGGAGUACUAUACAACCUACUACCUCA: the “pre-steady-state target cleavage rate” value in experiment [1] is 0.0702 ± 0.0063; in experiment [2], 0.00348 ± 0.003.

As for GGAGACCAUACUAUACAACCUACUACGAGA, the “pre-steady-state target cleavage rate” value was determined as 0.0759 ± 0.019 in experiment [1] and 0.00579 ± 0.0027 in experiment [2].

Consider GGAGACCUAACUAUACAACCUAAUACCUCA, for which the “pre-steady-state target cleavage rate” value was 0.0504 ± 0.013 in experiment [1] and 0.00511 ± 0.0036 in experiment [2].

Take GGAGACGAUUCUAUAGAACCUACUACCUCA: the “pre-steady-state target cleavage rate” value was determined as 0.172 ± 0.012 in experiment [1] and 0.00226 ± 0.0018 in experiment [2].

For GGAGUGGAUACUAUACAAGCUUCUACCUCA, the “pre-steady-state target cleavage rate” value was determined as 0.0391 ± 0.0037 in experiment [1] and 0.00507 ± 0.0021 in experiment [2].

With GGAGACGAUACUAUACAACCUACUACCCUCA, the results for the “pre-steady-state target cleavage rate” value in experiment [1] and in experiment [2] were 0.176 ± 0.021 and 0.00506 ± 0.0015, respectively.

For GGAGAGGAUACUAUUACAACCUACUACCUCA, the results for the “pre-steady-state target cleavage rate” value in experiment [1] and in experiment [2] were 0.167 ± 0.012 and 0.0933 ± 0.04, respectively.

GGAGACGAUACUUAACAACCUACUACCUCA: the “pre-steady-state target cleavage rate” value turned out to be 0.134 ± 0.013 in experiment [1] and 0.00683 ± 0.0038 in experiment [2].

In the case of GGAGACGAUACUAUACAACUACUACCUCA, the “pre-steady-state target cleavage rate” value in experiment [1] was determined as 0.0571 ± 0.0061; in experiment [2], 0.00742 ± 0.0033.

For GGAGUGGAUUCUAUACAACCUACUACCUGA, the “pre-steady-state target cleavage rate” value in experiment [1] was 0.0905 ± 0.012; in experiment [2], 0.00261 ± 0.002.

GGAGACCAAUACUAUACAACCUACUACCUCA: the “pre-steady-state target cleavage rate” value in experiment [1] stood at 0.193 ± 0.021; in experiment [2] it was 0.5 ± 0.18.

As for GGAGACCAUACUAUACAUCCAACUACCUCA, the “pre-steady-state target cleavage rate” value is 0.00924 ± 0.0032 in experiment [1] and 0.00245 ± 0.0022 in experiment [2].

GGAGUGGAUACUAUACAAGCUACUACCUCA: the “pre-steady-state target cleavage rate” value in experiment [1] was 0.233 ± 0.013; in experiment [2], 0.008 ± 0.0032.

As for GGAGACCAUACUCAUACAACCUACUACCUCA, the “pre-steady-state target cleavage rate” value in experiment [1] came out at 0.119 ± 0.013; in experiment [2] it was 0.0108 ± 0.0052.

As to GGAGAGGAUACUAUACAACAUACUACCUCA, the entries for the “pre-steady-state target cleavage rate” value in experiment [1] and in experiment [2] were 0.0488 ± 0.0058 and 0.0063 ± 0.0023, respectively.

For the sequence GGAGUGGAUACUAAACAACCUACUACCUGA, the figures for the “pre-steady-state target cleavage rate” value in experiment [1] and in experiment [2] were 0.0827 ± 0.012 and 0.00228 ± 0.0017, respectively.

For GGAGACGAUACUAUACAACCUACUAGCCUCA, the “pre-steady-state target cleavage rate” value in experiment [1] was 0.159 ± 0.021; in experiment [2], 0.00485 ± 0.002.

For GGAGACCUAUGUAUUACAACCUACUACCUCA, the figures for the “pre-steady-state target cleavage rate” value in experiment [1] and in experiment [2] were 0.0187 ± 0.0046 and 0.0036 ± 0.0033, respectively.

As to GGAGACGAUAGUAUACAACCUACAACCUCA, the “pre-steady-state target cleavage rate” value in experiment [1] amounted to 0.106 ± 0.011; in experiment [2], 0.00195 ± 0.0018.

On to GGAGUGGAUAGUAUACAAGCUACUACCUCA, for which the “pre-steady-state target cleavage rate” value worked out at 0.0697 ± 0.01 in experiment [1] and 0.00224 ± 0.0021 in experiment [2].

Regarding GGAGACGAUACUAUACAACGUAGUACCUCA, the “pre-steady-state target cleavage rate” value in experiment [1] worked out at 0.00546 ± 0.0032; in experiment [2], 0.00274 ± 0.0012.

GGAGACCUAUCUAUACAACCUACUACCGUCA: the “pre-steady-state target cleavage rate” value in experiment [1] turned out to be 0.141 ± 0.019; in experiment [2], 0.00478 ± 0.0036.

On to GGAGUGGAUUCUAUACAACCUAGUACCUCA, for which the “pre-steady-state target cleavage rate” value in experiment [1] amounted to 0.0634 ± 0.011; in experiment [2], 0.00168 ± 0.0013.

With GGAGACCUAUCAUUACAACCUACUACCUCA, the “pre-steady-state target cleavage rate” value in experiment [1] is 0.0146 ± 0.0049; in experiment [2], 0.00563 ± 0.0035.

Turning to GGAGACGAUACUAUACAACCUACUAGCUCA, the “pre-steady-state target cleavage rate” value in experiment [1] was 0.11 ± 0.019; in experiment [2], 0.00381 ± 0.0011.

Turning to GGAGAGGAUAGUAUACAACCUACUACCACA, the “pre-steady-state target cleavage rate” value came to 0.0774 ± 0.011 in experiment [1] and 0.00287 ± 0.002 in experiment [2].

GGAGUGCGAUACUAUACAACCUACUACCUCA: the “pre-steady-state target cleavage rate” value came out at 0.206 ± 0.013 in experiment [1] and 0.136 ± 0.044 in experiment [2].

With GGAGAGGUUACUAUACAACCUACUACGUCA, the “pre-steady-state target cleavage rate” value amounted to 0.011 ± 0.0037 in experiment [1] and 0.00435 ± 0.0016 in experiment [2].

Take GGAGAGGAUACAAUACAACCUACUACGUCA: the “pre-steady-state target cleavage rate” value was determined as 0.0443 ± 0.0068 in experiment [1] and 0.00333 ± 0.0019 in experiment [2].

Take GGAGACCUAUGAGUACAACCUACUACCUCA: the figures for the “pre-steady-state target cleavage rate” value in experiment [1] and in experiment [2] were 0.00674 ± 0.0022 and 0.00713 ± 0.004, respectively.

Take GGAGACCAUGCUAUACAACCUACUACCUCA: the “pre-steady-state target cleavage rate” value in experiment [1] was found to be 0.145 ± 0.023; in experiment [2] it was 0.00746 ± 0.0043.

Consider GGAGACCUUACUAUACAACGUACUACCUGA, for which the “pre-steady-state target cleavage rate” value in experiment [1] stood at 0.0102 ± 0.0027; in experiment [2], 0.00475 ± 0.0042.

Regarding GGAGACGAUACUAUACAACCUACUACUUCA, the results for the “pre-steady-state target cleavage rate” value in experiment [1] and in experiment [2] were 0.162 ± 0.013 and 0.00983 ± 0.0039, respectively.

For the sequence GGAGAGGAUACUAUACAACCUACUACCGUCA, the “pre-steady-state target cleavage rate” value in experiment [1] turned out to be 0.0203 ± 0.0064; in experiment [2], 0.00833 ± 0.0032.

Regarding GGAGACGAUACAAAACAACCUACUACCUCA, the “pre-steady-state target cleavage rate” value in experiment [1] was 0.149 ± 0.018; in experiment [2], 0.00359 ± 0.0033.

As for GGAGACCAUCCUAUACAACCUACUACCUCA, the “pre-steady-state target cleavage rate” value in experiment [1] was 0.16 ± 0.03; in experiment [2], 0.01 ± 0.006.
